Measurements taken from PubChem BioAssay AID1345083 (National Center for Advancing Translational Sciences (NCATS), 2018).
Out of some 94,000 compounds screened, about 6,200 (6.6%) were called active. Not shown: some 31% with an inconclusive outcome. Shown is part of a subset that was picked to be rich in actives. Values without a mark were called inactive. The call rests on the fitted dose curve; in most records, active means well fitted inhibition curve with a large enough effect; inconclusive means small, poorly fitted or top-dose-only effect; inactive means flat fitted curve, though single readings scatter.

Test: Cytotoxic Profiling in HEK 293 Cell Line of Diverse Libraries Using Quantitative High-Throughput Screening; further: nearly all actives have a fitted effect of over 60% in size
Conditions: HEK 293 viability, ATP luminescence (CellTiter-Glo), 48-72 h; series mostly up to 115 µM; activity change, negative = cytotoxicity: at the top concentration
From the text: Cell-based phenotypic screening is a commonly used approach to discover biological pathways, novel drug targets, chemical probes and high-quality hit-to-lead molecules. Many hits identified from high-throughput screening campaign are ruled out through a series of follow-up potency, selectivity/specificity, and cytotoxicity assays. Prioritization of molecules with little or no cytotoxicity for a more in-depth downstream evaluation influence the future direction of projects, so cytotoxicity profiling of the screening libraries at early stage is essential for increasing the likelihood of candidate success. In this study, we analyzed results from a cell-based cytotoxicity screening campaign, comprising nearly 10,000 compounds in NCATS annotated libraries, and over 100,000 compounds in a diversity library, evaluated in four normal cell lines (HEK 293, NIH 3T3, CRL-7250 and HaCat) and a cancer cell line (KB 3-1, a HeLa subline) with overall screening outcomes, hit rates, pan-activity and selectivity. For the annotated library, we also examined the primary targets and mechanistic pathways regularly associated with cell death. To our knowledge, this is the first study to use high-throughput screening to profile large libraries for cytotoxicity assessment in both normal and cancer cell lines. In summary, the results generated here constitutes a valuable resource for the scientific community and provides insight on identifying cytotoxic compounds with particular mechanisms of action, and prioritizing compounds with suitable cytotoxicity profile for further evaluation.
HEK 293 cells were seeded into white 1536-well plates using a Multidrop Combi peristaltic dispenser (ThermoFisher, Waltham, MA) at a density of 250 cells/well in 5 uL of medium respectively. A pintool (Kalypsys) was used to transfer 23 nL of compound solution to the 1536-well assay plates. After 48 or 72 hr incubation at 37 degree Celsius, 5% CO2 and 95% humidity, 2.5 uL of CellTiter-Glo (Promega) was dispensed into each well using a dispenser (Aspect Automation, St. Paul, MN) with solenoid valves (Lee Valves, Westbrook CT). Plates were left at room temperature for 10 min before imaging the ATP-coupled luminescence using a ViewLux microplate imager (PerkinElmer, Waltham, MA).
On the % scale 0 is the no-effect control and ±100 the full control effect; potency means the concentration at half of the fitted maximal effect.

| SMILES | outcome | activity change, negative = cytotoxicity | Potency |
| --- | --- | --- | --- |
| COc1ccccc1-c1cc([C@H]2CN3CC[C@H]2C[C@@H]3CNC(=O)c2ccco2)n(C)n1 | – | 4.65% [at 172 µM] | – |
| Nc1cccc(-c2cn(C[C@H]3CC4CCN3C[C@@H]4C(=O)NCc3ccc(F)cc3)nn2)c1 (some centres undefined) | – | -7.43% [at 172 µM] | – |
| COc1ccccc1-c1cc([C@H]2CN3CC[C@H]2C[C@@H]3CNC(C)=O)n(C)n1 | – | -4.81% [at 172 µM] | – |
| O=C(COc1ccccc1)N1C[C@@H]2C[C@H](C1)c1c(-c3ccccc3F)ccc(=O)n1C2 | – | -23.1% [at 172 µM] | – |
| FC(F)(F)CN1C2CCC1CN(c1cccc(Cl)n1)C2 | inactive | – | – |
| CC(=O)NCCNC(=O)[C@H]1CN2CCC1C[C@@H]2Cn1cc(-c2ccc(C(C)(C)C)cc2)nn1 (some centres undefined) | – | -3.54% | – |
| CN(Cc1ccccc1)C[C@H]1CN2CC[C@H]1C[C@@H]2CNC(=O)Nc1cccc(C#N)c1 | – | – | 89.1 µM (active) |
| C=C[C@H]1CN2CC[C@H]1C[C@@H]2CNC(=O)c1ccc(C(F)(F)F)cc1 | – | -7.78% [at 172 µM] | – |
| C#CCN1C(=O)[C@@H]2[C@H](c3ccccc31)[C@@H](C(=O)OCC)[C@@H](c1ccccc1)N2C(=O)COC | – | – | 44.7 µM (active) |
| Cn1nc(-c2cccs2)cc1[C@H]1CN2CC[C@H]1C[C@@H]2CNC(=O)CCCC(=O)O | inactive [at 172 µM] | – | – |
| CC[C@H]1CN2CC[C@H]1C[C@@H]2CNC(=O)c1ccc(N(C)C)cc1 | – | 4.54% [at 172 µM] | – |
| COc1ccccc1-c1cc([C@H]2CN3CC[C@H]2C[C@@H]3CNC(=O)c2ccco2)nc(C)n1 | – | -23.8% [at 172 µM] | – |
| CC(C)NC(=O)NC[C@H]1C[C@@H]2CCN1C[C@@H]2CN1CCCC1 | – | 2.65% [at 172 µM] | – |
| Cc1ccc(C(=O)NC[C@H]2C[C@@H]3CCN2C[C@@H]3c2cc(-c3ccco3)nc(C)n2)cc1 | – | – | 79.4 µM (active) |
| CC1=NOC2(CCN(Cc3c[nH]c4ccccc34)CC2)C1 | – | 4.67% [at 172 µM] | – |
| COc1ccc(CC(=O)N2C[C@@H]3CC[C@H](C2)N(CC2CCC2)C3)c(OC)c1 | – | -22.9% | – |
| COCC1CN(Cc2ccsc2)CC12CCNCC2 (centres undefined) | – | -27.7% | – |
| CN(C)C(=O)[C@H]1CN2CCC1C[C@@H]2Cn1cc(-c2ccc(-c3ccccc3)cc2)nn1 (some centres undefined) | – | -17.4% [at 172 µM] | – |
| CNC1CCOCC1 | inactive [at 287 µM] | – | – |
| C=CCN(C)C[C@H]1CN2CC[C@H]1C[C@@H]2CNC(=O)Nc1cccc(SC)c1 | – | – | 63.1 µM (active) |
| Cc1ccc([C@@H]2CN(Cc3ncc[nH]3)[C@@H]3C4CCN(CC4)[C@@H]32)cc1 | – | 3.55% | – |
| COc1ccc(-c2cc([C@H]3CN4CC[C@H]3C[C@@H]4CNC(=O)c3ccccc3)n(C)n2)cc1OC | – | -10.2% | – |
| COc1ccc(-c2cc([C@H]3CN4CC[C@H]3C[C@@H]4CNC(=O)C3CC3)n(C)n2)cc1OC | – | -9.12% [at 172 µM] | – |
| O=S1(=O)NCC2(CCN(Cc3ccc(Cl)s3)C2)Oc2ncccc21 (centres undefined) | inactive | – | – |
| CN1C[C@H]2CN(Cc3cnn(C)c3)CCN2C1=O | – | -15.1% [at 230 µM] | – |
| COc1cccc(C(=O)N2CCC3(CC2)NCc2ccccc2-n2ccnc23)c1 | – | -24.7% | – |
| Cn1cc(CN2CCN3C(=O)N(c4ccccn4)C[C@H]3C2)cn1 | inactive [at 172 µM] | – | – |

| SMILES | outcome | activity change, negative = cytotoxicity | Potency |
| --- | --- | --- | --- |
| Cn1nc(-c2ccc(F)cc2)cc1[C@H]1CN2CC[C@H]1C[C@@H]2CNCc1ccccn1 | – | – | 63.1 µM (active) |
| COc1ccc(C(=O)NC[C@H]2C[C@@H]3CCN2C[C@@H]3c2cc(-c3ccccc3)nn2C)cc1 | – | – | 89.1 µM (active) |
| CCCCOC(=O)N1C[C@H](C(=O)OCC)[C@H]2c3ccccc3N(C)C(=O)[C@]21C | – | -18.1% [at 57.5 µM] | – |
| O=C(NC[C@H]1C[C@@H]2CCN1C[C@@H]2CN1CCC(Cc2ccccc2)CC1)c1ccco1 | – | -25.4% [at 172 µM] | – |
| Cc1nc(-c2ccccc2)cc([C@H]2CN3CC[C@H]2C[C@@H]3CNC2CCOCC2)n1 | – | – | 31.6 µM (active) |
| CCNC(=O)N1CC2CN(C(C)C)CC(C1)O2 | – | -6.72% | – |
| COc1ccccc1-c1ccc(N2CC3CC(C2)c2cccc(=O)n2C3)nn1 (centres undefined) | – | 1.75% | – |
| CN(CCc1ccccn1)C[C@H]1CN2CC[C@H]1C[C@@H]2CNC(=O)c1ccccc1 | – | -30% [at 172 µM] | – |
| CN(C)[C@@H]1CN(C(=O)Cc2ccc(F)cc2)C[C@H]1CO | inactive | – | – |
| Cn1cccc1CN1CCC2(COc3ccncc3[S+](=O)([O-])N2)C1 (centres undefined) | – | -7.93% | – |
| CC(C)N1C[C@@H]2OCC(=O)N(Cc3cccnc3)[C@@H]2C1 | – | -2.45% [at 230 µM] | – |
| CCCCc1cn(C[C@H]2C[C@@H]3CCN2C[C@@H]3C(=O)NCCNC(C)=O)nn1 | – | -2.52% [at 172 µM] | – |
| O=C(Nc1ccc(Cl)cc1)N1C[C@@H]2C[C@H](C1)c1c(-c3ccccc3F)ccc(=O)n1C2 | – | -4.3% | – |
| O=C(Nc1ccc2n(c1=O)C[C@H]1C[C@@H]2CN(C(=O)c2ccccn2)C1)c1ccc(F)cc1 | – | -3.73% [at 172 µM] | – |
| O=C(NC[C@H]1C[C@@H]2CCN1C[C@@H]2CN1CCN(c2ncccn2)CC1)c1ccc(C(F)(F)F)cc1 | – | -17.4% | – |
| CC(=O)Nc1ccc(-c2ccc3n(c2=O)C[C@H]2C[C@@H]3CN(C3CCN(C)CC3)C2)cc1 | – | -24.1% [at 172 µM] | – |
| COCC(=O)NC[C@H]1C[C@@H]2CCN1C[C@@H]2CN1CCN(C)CC1 | – | -12.1% [at 172 µM] | – |
| CC[C@H]1CN2CC[C@H]1C[C@@H]2CNCc1cccc(C#N)c1 | – | -0.0855% [at 230 µM] | – |
| C[S+](=O)([O-])N1CCC2(CC1)CC(c1cccnc1)=NO2 | – | 0.463% | – |
| O=C(Nc1ccccc1)[C@H]1CN2CCC1C[C@@H]2Cn1cc(CO)nn1 (some centres undefined) | – | -2.81% [at 172 µM] | – |
| Cc1ccccc1-c1ccc2n(c1=O)C[C@H]1C[C@@H]2CN(C(=O)CSCC(=O)O)C1 | – | -1.03% [at 172 µM] | – |
| Cc1nc(-c2ccc(C(F)(F)F)cc2)cc([C@H]2CN3CC[C@H]2C[C@@H]3CNC(=O)c2ccco2)n1 | – | – | 20 µM (active) |
| O=C([C@H]1CN2CCC1C[C@@H]2Cn1cc(-c2ccccc2)nn1)N1CCOCC1 (some centres undefined) | – | 0.574% [at 172 µM] | – |
| O=C([C@H]1CN2CCC1C[C@@H]2Cn1cc(CCO)nn1)N1CCCC1 (some centres undefined) | inactive [at 172 µM] | – | – |
| Cc1nc(-c2ccccc2)cc([C@H]2CN3CC[C@H]2C[C@@H]3CNC2CCN(C)CC2)n1 | – | – | 28.2 µM (active) |
| Cn1nc(-c2cccs2)cc1[C@H]1CN2CC[C@H]1C[C@@H]2CNC(=O)Nc1ccccc1 | – | – | 112 µM (active) |
| CCCSc1ncc(CN2CC[C@H]3CNC[C@H]32)cn1 | – | -10.3% | – |
